Results: the supplement of paper PMC12636033
± gives the standard deviation of the averaged measurements. Over roughly 33,000 sequences, “E-score (rank enrichment, -0.5 to 0.5)” has its median near -0.0068; the highest 2% begin near 0.24. What follows is part of a selection rich in the highest values, with near analogues and random picks from the rest.

Test system: muMax20 (Max(13-93) K31hArg/K57hArg, M65Nle)
Experiment: PBM 8-mer E-score (E-score (rank enrichment, -0.5 to 0.5)); higher = stronger preferential binding
Method: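 Protein binding microarray (universal PBM chip covering all 10-mers in fixed probe flanks) with chemically synthesized human Max(13-93) bHLH-LZ analogs (not full-length Max) bearing noncanonical residues (hArg, Tha, Aib, Nle at 65) and aromatic Cys staples. Read-out per 8-mer (and its reverse complement): E-score (rank-based enrichment, -0.5 to 0.5) and Z-score of median probe intensity.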

Sequence	PBM 8-mer E-score
CCAGGTGA	-0.121 ± 0.026
ATATTGAT	0.25 ± 0.047
ATATTATG	0.276 ± 0.015
TACAATAA	0.33 ± 0.008
ACCATATG	0.159 ± 0.02
GCGGATAA	-0.0466 ± 0.033
CAATATTA	0.221 ± 0.056
CATACACA	0.221 ± 0.047
TCCGCACA	-0.187 ± 0.04
TATAATCA	0.247 ± 0.037
AATACATA	0.255 ± 0.074
AAATATTA	0.27 ± 0.028
AAGTATAC	0.259 ± 0.043
CAGTGGGG	-0.0911 ± 0.22
GAGTGGCA	-0.0109 ± 0.066
CTATAATA	0.165 ± 0.0056
AGTTACCC	-0.029 ± 0.015
AGCATTAG	0.142 ± 0.042
AACCCGGA	-0.327 ± 0.033
GCGCTTCA	-0.115 ± 0.063
ACGTGACC	0.302 ± 0.02

Sequence	PBM 8-mer E-score
CTCATACC	0.014 ± 0.025
CTTTTTTC	0.127 ± 0.031
ACCGACCA	0.0471 ± 0.002
AAACCGTC	-0.172 ± 0.074
CACGCGTA	0.248 ± 0.051
ATTGTATA	0.131 ± 0.13
TAATGCCA	0.142 ± 0.036
ATATACAT	0.247 ± 0.032
CATAAAAC	0.209 ± 0.058
ACTATGCG	0.16 ± 0.042
CGCGCTCC	-0.0678 ± 0.11
CTGTATTA	0.129 ± 0.013
GTATAACA	0.228 ± 0.019
ATGTAATG	0.2252 ± 0.0016
GCAGCCAC	-0.0591 ± 0.03
GCTTGCAA	0.0886 ± 0.032
ACATAAAA	0.229 ± 0.019
AGGGCGAT	-0.119 ± 0.015
TATAAAAA	0.301 ± 0.1
CACATGGG	0.181 ± 0.052
AATGAACT	-0.00523 ± 0.086

Sequence	PBM 8-mer E-score
AGCACGTA	0.0788 ± 0.0046
ATCTGGTA	-0.00159 ± 0.021
GAAACAAC	0.00284 ± 0.071
ACTTTCTC	0.0328 ± 0.03
CGAGTTTC	0.112 ± 0.043
ACTACATC	0.224 ± 0.007
TAGTATCA	0.131 ± 0.033
CATTGATC	0.196 ± 0.028
ATCGGTTA	-0.0224 ± 0.05
TAAGGGAA	0.0705 ± 0.073
CGTGCTCC	0.0253 ± 0.0099
AAAAGGCC	0.294 ± 0.089
ACGAGCAG	-0.0192 ± 0.02
GCAAGGCA	0.0264 ± 0.067
ATAATTTA	0.244 ± 0.038
CATGCTGA	0.2602 ± 0.0021
CATGACAA	0.2087 ± 0.00054
CAAAACTA	0.132 ± 0.15
CGAATATC	-0.0375 ± 0.072
AGCAGTAA	-0.0641 ± 0.1
ACACGCGG	0.246 ± 0.046

Sequence	PBM 8-mer E-score
ATTGTAAA	0.244 ± 0.021
GGACTGTA	0.00313 ± 0.055
AAAAAGCG	0.0746 ± 0.018
AATGCAAG	0.0709 ± 0.08
CGATATAA	0.267 ± 0.016
CACGTGAC	0.459 ± 0.038
CTGTGTTA	0.0692 ± 0.087
AGACCAGA	-0.0423 ± 0.084
ATTTTATA	0.231 ± 0.038
AACAATAT	0.207 ± 0.061
GTGACAAA	0.0325 ± 0.033
CGTAGTAA	0.104 ± 0.053
AATGCATC	0.129 ± 0.082
AACATGCA	0.206 ± 0.1
CGCTTCAC	-0.106 ± 0.011
CTATATGA	0.109 ± 0.074
GAGGTGGA	-0.138 ± 0.1
AGTACTAT	-0.0269 ± 0.035
GATTAATC	-0.0526 ± 0.063
AAGCTTAG	0.0465 ± 0.086
